The text below walks through data of PubChem BioAssay (NCATS).

Assay [1] in a line: Cell Viability - Jurkat (AID 426;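 active means dose-dependent loss of cell ATP signal giving a full or clear fitted curve, ranked by lower potency value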; further: potency means the concentration at half of the fitted maximal effect). The following applies: qHTS. The procedure, abridged: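 Jurkat (Clone E6-1) cells, 5000/well in complete medium, exposed to compounds for 40 hr at 37C; intracellular ATP measured by CellTiter-Glo luminescence after 20 min at room temperature. AC50 from Hill fits.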
(Quantitative high-throughput screening tests each substance at several concentrations.)

The nature of assay [2]: Cell Viability - HepG2 (AID 433).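 Further: potency means the concentration at half of the fitted maximal effect; potency for ATP loss meaning cytotoxicity.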 The following applies: qHTS. The procedure, abridged: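 HepG2 cells, 1500 per well, treated 40 hr at 37 °C in complete medium; viability from intracellular ATP by CellTiter-Glo luminescence. Normalized to DMSO and 100 uM tamoxifen; AC50 from Hill fit of qHTS concentration-response.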
Assay [3] in a line: Cell Viability - NIH 3T3 (AID 541; active means well fitted curve in the direction sought with a large enough effect; an effect the other way counts as inactive or inconclusive; further: nearly all actives have a fitted effect of over 25% in size; further: potency means the concentration at half of the fitted maximal effect;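 on activity change, negative = cytotoxicity: plate controls were DMSO alone for no effect and tamoxifen positive control for full effect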). As to conditions: NIH 3T3 cell viability, qHTS; activity change, negative = cytotoxicity: at 92.2 µM (top of the series). The method in brief:
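Mouse NIH 3T3 fibroblasts, 1000 cells/well, rested 5 hr at 37 °C, then exposed to compound for 40 hr at 37 °C in complete medium. Viability read as intracellular ATP by CellTiter-Glo luminescence; AC50 from Hill-equation fits of concentration-response data.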

Assay [4] can be described thus: MultiTox-Fluor Cytotoxicity Assay - LYMP1-002 - Dead Cells (AID 960; active means well fitted curve in the direction sought with a large enough effect; an effect the other way counts as inactive or inconclusive;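 further: 0% = DMSO and 100% = tetraoctylammonium bromide; nearly all actives have a fitted effect of over 60% in size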). As to conditions: LYMP1-002 lymphoblastoid cells, dead-cell protease fluorescence; series mostly up to 46.1 µM. The procedure, abridged:
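Human lymphoblastoid LYMP1-002 cells, 2500/well, treated 16 h at 37 C; dead-cell protease cleavage of bis-AAF-R110 read by fluorescence (485/520); normalized to DMSO and 15 uM tetraoctylammonium bromide; AC50 from Hill fit.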

Assay [5] is described as follows: Cell Viability - LYMP2-024 (AID 988; active means well fitted curve in the direction sought with a large enough effect; an effect the other way counts as inactive or inconclusive;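 further: plate controls were DMSO only for no effect and 92 µM tetraoctylammonium bromide for full effect; nearly all actives have a fitted effect of over 60% in size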). The following applies: LYMP2-024 lymphoblastoid cell viability; series mostly up to 92.2 µM. The method in brief:
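Human lymphoblastoid LYMP2-024 cells (2500/well) rested 5 hr, then treated with compound for 24 hr at 37 C in complete medium. Viability was measured as intracellular ATP by CellTiter-Glo luminescence. AC50 values came from Hill-equation fits.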

Assay [6] has as its target Glucocorticoid receptor (Homo sapiens) (UniProt P04150). Briefly: qHTS assay for small molecule agonists of glucocorticoid receptor signaling (AID 588532; active means well fitted curve in the direction sought with a large enough effect in the signal ratio, with a control signal flat; the % refers to the signal ratio;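 further: 100% = dexamethasone at 0.1 µM and 0% = DMSO only wells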). The following applies: HeLa MMTV-bla, beta-lactamase ratio, agonist, 18 h; stronger effect = higher value; percent of dexamethasone control, DMSO zero. The procedure, abridged: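 Cells were plated and rested 3-5 h at 37 C, compounds were added in titration and incubated 18 h, then CCF4 substrate was loaded for 2 h at RT before reading blue/green fluorescence. EC50 came from Hill-equation fitting.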

For assay [7], the target named is Vitamin D3 receptor (Homo sapiens) (UniProt P11473). Put plainly: qHTS assay for small molecule agonists of vitamin D receptor signaling (AID 588543).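 Further: 0% = DMSO basal and 100% = reference agonist control.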 The following applies: HEK293T VDR-UAS-bla, beta-lactamase ratio, 16 h; series mostly up to 76.8 µM. The method in brief: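 VDR-UAS-bla HEK293T cells, 2000/well, 2% charcoal-stripped FBS; compound titration 16 h at 37 C; CCF4 beta-lactamase ratio read. Normalized to 50 nM 1-alpha,25-dihydroxyvitamin D3 (100%) and DMSO; Hill fit gives EC50, efficacy.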

Assay [8] is described as follows: qHTS assay for small molecule agonists of the antioxidant response element (ARE) signaling pathway (AID 651741; active means well fitted activation curve with a large enough effect in the signal ratio; the % refers to the signal ratio; further: potency means the concentration at half of the fitted maximal effect; on activation: % of control where 0% means no effect). As to conditions: HepG2 ARE-bla reporter, beta-lactamase FRET ratio, 16 h; series mostly up to 96 µM. The method in brief:
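CellSensor ARE-bla HepG2 cells (2,000/well) carrying ARE-driven beta-lactamase, exposed 16 h at 37 C. LiveBLAzer B/G FRET substrate added for 2 h at room temperature; fluorescence intensity read.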

The nature of assay [9]: qHTS assay for small molecule activators of the nuclear factor-kappa B (NF-kB) signaling pathway (AID 651749; active means well fitted activation curve with a large enough effect in the signal ratio; the % refers to the signal ratio; further: % of control where 0% means no effect). The following applies: NF-kB-bla ME-180 cells, beta-lactamase FRET ratio, 16 h; stronger effect = higher value. The procedure, abridged: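 NF-kB-bla ME-180 cells carrying a beta-lactamase reporter under an NF-kB response element, 2,000 cells/well, exposed to compound for 16 hr at 37C; FRET-based beta-lactamase fluorescence read-out of pathway activation.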

The nature of assay [10]: qHTS assay for small molecule disruptors of the mitochondrial membrane potential - 5 hr assay (AID 651755). Further: on the % scale 0 is the no-effect control and ±100 the full control effect; nearly all actives have a fitted effect of over 40% in size. As to conditions: JC-1-type ratio dye; series mostly up to 92.2 µM. The method in brief:
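HepG2 cells (2,000/well), attached overnight, exposed to compound 5 hr at 37C, then Mito-MPS dye 30 min. Fluorescence read for monomers (490/535 nm) and aggregates (540/590 nm).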

Assay [11] deals with Tumor necrosis factor (Homo sapiens) (UniProt P01375). Put plainly: qHTS assay to identify small molecules that stimulate Tumor Necrosis Factor-alpha (TNF-alpha) secretion (AID 651757; active means well fitted curve in the direction sought with a large enough effect in the signal ratio; the % refers to the signal ratio; further: 0% is about no effect). The following applies: Human cells, HTRF 665/615 ratio; series mostly up to 92.2 µM. The procedure, abridged: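 THP-1 cells (3000/well) exposed to compounds 17 hrs at 37 C. Secreted TNF-alpha detected by HTRF with cryptate- and XL665-labeled anti-TNF-alpha antibodies after 3 hr at room temperature.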

The target in assay [12] is Nuclear receptor ROR-gamma (Homo sapiens) (UniProt P51449). Put plainly: qHTS assay for small molecule antagonists of the retinoid-related orphan receptor gamma (ROR-gamma) signaling pathway (AID 651802; active means well fitted curve in the direction sought with a large enough effect; an effect the other way counts as inactive or inconclusive;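 further: luciferase reporter luminescence driven by ROR response element; on the % scale 0 is the no-effect control and ±100 the full control effect; nearly all actives have a fitted effect of over 60% in size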). As to conditions: ROR-gamma antagonist cell reporter assay; series mostly up to 92.2 µM. The procedure, abridged:
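CHO cells with TET-inducible ROR-gamma and RORE-luciferase reporter, dosed then doxycycline-induced. After 16 h at 37C, One-Glo luminescence read; decreased signal indicates antagonism.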

The target of assay [13] is Mitogen-activated protein kinase 10 (Mus musculus) (UniProt Q61831). Briefly: JNK3 AlphaScreen Assay (AID 530; active means well fitted curve in either direction with a large enough effect, not every such curve was filed as active;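 further: kinase came from lysate of stimulated human HepG2 cells; signal reports phosphorylation of biotinylated GST-cJun 1-79 at Ser73 with 10 µM ATP; on the % scale 0 is the no-effect control and ±100 the full control effect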). The following applies: JNK3 lysate, c-Jun phosphorylation; series mostly up to 57.1 µM. The procedure, abridged: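 Pre-activated (IL-1β/TNFα) JNK3 in HepG2 lysates phosphorylates biotin-GST-cJun(1-79), 10 uM ATP; anti-phospho-cJun(Ser73) AlphaScreen read at room temperature, pH 7.6 Tris buffer. Compounds pre-incubated 15 min as titrations.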
In general terms: Bead proximity is the source of the signal in Alpha formats.

Assay [14] deals with Estrogen receptor (Homo sapiens) (UniProt P03372). Put plainly: qHTS assay for small molecule antagonists of estrogen receptor alpha signaling (AID 588513; active means well fitted curve in the direction sought with a large enough effect in the signal ratio, with a control signal flat, not every such curve was filed as active; the % refers to the signal ratio; further: on the % scale 0 is the no-effect control and ±100 the full control effect). As to conditions: ER-alpha-UAS-bla HEK293, beta-lactamase ratio, antagonist mode; series mostly up to 76.9 µM. The method in brief:
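ER-alpha-UAS-bla GripTite HEK 293 cells in 2% charcoal/dextran-treated FBS medium; compounds titrated (1:2, duplicate), then stimulated with 0.5 nM 17-beta-estradiol for 18 h at 37C. CCF4 beta-lactamase fluorescence; Hill-fit IC50 and efficacy.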

The nature of assay [15]: qHTS assay for small molecule antagonists of peroxisome proliferator-activated receptor delta signaling (AID 588535; active means well fitted inhibition curve with a large enough effect in the signal ratio, with a control signal flat, not every such curve was filed as active; the % refers to the signal ratio;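 on max response: cells co-treated with a PPAR-delta agonist as stimulator during compound exposure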). The following applies: HEK293T PPARd-UAS-bla, beta-lactamase FRET ratio, 18 h; 460 nm channel. The method in brief:
(§1)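 Antagonist-mode beta-lactamase reporter (GeneBLAzer PPAR-delta-UAS-bla) in HEK293T cells, 2% charcoal/dextran FBS, 4000 cells/well. Compound titrations, 18 h at 37 C; CCF4 ratio read, IC50 and efficacy from Hill fits.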

The target of assay [16] is Bile acid receptor (Homo sapiens) (UniProt Q96RI1). Put plainly: qHTS assay for small molecule agonists of farnesoid X receptor signaling (AID 588527).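 Further: 0% = vehicle basal and 100% = reference agonist.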 The following applies: HEK293T FXR-UAS-bla, beta-lactamase ratio, 16 h; stronger effect = higher value. The method in brief: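 Read-out: beta-lactamase reporter fluorescence with CCF4 substrate in GeneBLAzer FXR-UAS-bla HEK293T cells, after 16 h compound exposure at 37 C. Response scaled between DMSO basal (0%) and chenodeoxycholic acid at 100 uM (100%).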

The target in assay [17] is Peroxisome proliferator-activated receptor gamma (Homo sapiens) (UniProt P37231). Briefly: qHTS assay for small molecule agonists of peroxisome proliferator-activated receptor gamma signaling (AID 588536; active means well fitted curve in the direction sought with a large enough effect in the signal ratio, with a control signal flat, not every such curve was filed as active; the % refers to the signal ratio;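 further: 0% = DMSO basal wells and 100% = rosiglitazone at 2 µM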). The following applies: HEK293 PPARg-UAS-bla, beta-lactamase ratio, 16 h, percent of rosiglitazone response, DMSO as zero; series mostly up to 76.7 µM. The method in brief:
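Test agents, titrated, stimulated HEK293 UAS-bla cells overnight (16 h, 37 C). Substrate CCF4 was then added for two hours at room temperature before fluorescence reading.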

The target is the same in assay [18]. Put plainly: qHTS assay for small molecule antagonists of peroxisome proliferator-activated receptor gamma signaling (AID 588537; active means well fitted inhibition curve with a large enough effect in the signal ratio, with a control signal flat, not every such curve was filed as active; the % refers to the signal ratio;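 further: reporter cells co-stimulated with 50 nM rosiglitazone agonist during compound treatment; % of control where 0% means no effect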). As to conditions: HEK293 PPARg-UAS-bla, beta-lactamase ratio, antagonist mode; series mostly up to 76.8 µM. The method in brief: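 PPARγ-UAS-bla HEK293 cells (3000/well) in 1% charcoal/dextran-stripped FBS are treated with compound, then stimulated with 50 nM rosiglitazone for 16 h at 37 °C. Read-out is CCF4 β-lactamase fluorescence after 2 h at RT. IC50 comes from Hill fits normalised to rosiglitazone and DMSO.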

The target in assay [19] is Glucocorticoid receptor (Homo sapiens) (UniProt P04150). Put plainly: qHTS assay for small molecule antagonists of glucocorticoid receptor signaling (AID 588533; active means well fitted inhibition curve with a large enough effect in the signal ratio, with a control signal flat, not every such curve was filed as active; the % refers to the signal ratio;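 further: cells stimulated with 2 nM dexamethasone as agonist; on the % scale 0 is the no-effect control and ±100 the full control effect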). The following applies: HeLa MMTV-bla, GRE beta-lactamase ratio, antagonist mode, 18 h; series mostly up to 76.8 µM. The procedure, abridged: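 Antagonist-mode qHTS: compound titrations added to GRE-bla HeLa cells, then dexamethasone 2 nM final; 18 h, 37 C. CCF4 FRET fluorescence normalized to dexamethasone and DMSO; IC50 from Hill fit.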

Assay [20] deals with Peroxisome proliferator-activated receptor delta (Homo sapiens) (UniProt Q03181). Briefly: qHTS assay for small molecule antagonists of peroxisome proliferator-activated receptor delta signaling (AID 588535).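 On max response: cells co-treated with a PPAR-delta agonist as stimulator during compound exposure.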 The following applies: HEK293T PPARd-UAS-bla, beta-lactamase FRET ratio, 18 h; series mostly up to 76.7 µM. The procedure, abridged: as §1

Molecules are shown by their SMILES. “And” between values parts separate entries of the source, which are not always exact repeats. Equal values may be shown once. Inconclusive results are not listed. The source made the active and inactive calls. Unless noted, the call rests on the fitted dose curve.

Glucocorticoid receptor (Homo sapiens), sequence (P04150 whole entry, looked up): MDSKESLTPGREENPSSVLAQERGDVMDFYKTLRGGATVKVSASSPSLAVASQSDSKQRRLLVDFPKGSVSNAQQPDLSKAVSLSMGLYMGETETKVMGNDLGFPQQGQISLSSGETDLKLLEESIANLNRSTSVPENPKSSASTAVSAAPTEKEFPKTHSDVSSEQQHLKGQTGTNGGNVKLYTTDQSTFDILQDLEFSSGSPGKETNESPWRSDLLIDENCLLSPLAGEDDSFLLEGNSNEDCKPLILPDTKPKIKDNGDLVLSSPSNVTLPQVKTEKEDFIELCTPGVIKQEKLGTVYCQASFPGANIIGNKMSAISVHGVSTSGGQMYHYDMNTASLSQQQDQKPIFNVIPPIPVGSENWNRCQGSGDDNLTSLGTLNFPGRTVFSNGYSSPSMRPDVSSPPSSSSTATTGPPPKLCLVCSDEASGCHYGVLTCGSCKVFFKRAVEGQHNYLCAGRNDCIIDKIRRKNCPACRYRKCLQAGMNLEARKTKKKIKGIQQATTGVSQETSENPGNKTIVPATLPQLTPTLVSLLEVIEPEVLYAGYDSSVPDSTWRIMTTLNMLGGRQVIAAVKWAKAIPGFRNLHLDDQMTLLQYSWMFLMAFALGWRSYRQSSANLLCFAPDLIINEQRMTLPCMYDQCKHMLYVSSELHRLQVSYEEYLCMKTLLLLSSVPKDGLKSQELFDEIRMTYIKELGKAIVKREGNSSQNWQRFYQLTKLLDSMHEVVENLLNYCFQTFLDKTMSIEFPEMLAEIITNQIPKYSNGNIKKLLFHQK
Vitamin D3 receptor (Homo sapiens), sequence (P11473 whole entry, looked up): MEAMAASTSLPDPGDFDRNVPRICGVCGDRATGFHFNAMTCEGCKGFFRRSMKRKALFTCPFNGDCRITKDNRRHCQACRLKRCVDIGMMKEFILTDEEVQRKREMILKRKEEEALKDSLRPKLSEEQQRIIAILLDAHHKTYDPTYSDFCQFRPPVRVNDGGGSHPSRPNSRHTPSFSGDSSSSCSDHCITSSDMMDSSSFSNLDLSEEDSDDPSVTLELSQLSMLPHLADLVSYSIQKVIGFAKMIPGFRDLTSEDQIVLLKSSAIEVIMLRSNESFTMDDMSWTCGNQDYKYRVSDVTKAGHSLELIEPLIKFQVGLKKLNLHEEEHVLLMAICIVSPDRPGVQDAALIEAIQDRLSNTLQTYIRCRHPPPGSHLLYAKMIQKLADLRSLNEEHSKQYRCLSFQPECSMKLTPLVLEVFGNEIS
Peroxisome proliferator-activated receptor gamma (Homo sapiens), sequence (P37231 whole entry, looked up): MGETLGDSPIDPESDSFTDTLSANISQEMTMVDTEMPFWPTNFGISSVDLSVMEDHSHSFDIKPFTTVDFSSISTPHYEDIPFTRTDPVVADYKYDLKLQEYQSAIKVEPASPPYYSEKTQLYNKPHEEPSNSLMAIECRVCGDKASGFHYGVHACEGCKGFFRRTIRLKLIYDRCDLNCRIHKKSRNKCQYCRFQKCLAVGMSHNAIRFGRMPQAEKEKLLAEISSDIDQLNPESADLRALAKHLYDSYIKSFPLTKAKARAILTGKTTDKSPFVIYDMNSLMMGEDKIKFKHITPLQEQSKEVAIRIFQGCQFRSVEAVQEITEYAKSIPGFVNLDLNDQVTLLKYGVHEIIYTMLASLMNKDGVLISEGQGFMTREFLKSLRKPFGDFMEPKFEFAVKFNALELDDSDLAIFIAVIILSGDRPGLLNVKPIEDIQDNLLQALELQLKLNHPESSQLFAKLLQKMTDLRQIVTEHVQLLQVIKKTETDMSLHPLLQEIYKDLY
Bile acid receptor (Homo sapiens), sequence (Q96RI1 whole entry, looked up): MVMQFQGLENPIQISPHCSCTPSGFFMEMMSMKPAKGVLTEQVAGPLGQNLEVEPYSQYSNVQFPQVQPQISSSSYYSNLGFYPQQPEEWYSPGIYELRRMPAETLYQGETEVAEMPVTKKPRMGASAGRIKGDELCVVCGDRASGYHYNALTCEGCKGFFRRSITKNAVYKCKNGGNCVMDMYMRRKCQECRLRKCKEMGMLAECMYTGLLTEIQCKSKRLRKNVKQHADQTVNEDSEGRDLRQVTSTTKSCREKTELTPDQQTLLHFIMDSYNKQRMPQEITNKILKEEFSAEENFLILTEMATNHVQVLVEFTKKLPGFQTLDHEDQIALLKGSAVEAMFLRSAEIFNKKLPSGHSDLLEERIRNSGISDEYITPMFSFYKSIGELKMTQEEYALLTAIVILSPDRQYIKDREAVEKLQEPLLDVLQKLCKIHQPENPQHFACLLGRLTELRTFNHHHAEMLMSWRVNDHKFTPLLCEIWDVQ
Nuclear receptor ROR-gamma (Homo sapiens), sequence (P51449 whole entry, looked up): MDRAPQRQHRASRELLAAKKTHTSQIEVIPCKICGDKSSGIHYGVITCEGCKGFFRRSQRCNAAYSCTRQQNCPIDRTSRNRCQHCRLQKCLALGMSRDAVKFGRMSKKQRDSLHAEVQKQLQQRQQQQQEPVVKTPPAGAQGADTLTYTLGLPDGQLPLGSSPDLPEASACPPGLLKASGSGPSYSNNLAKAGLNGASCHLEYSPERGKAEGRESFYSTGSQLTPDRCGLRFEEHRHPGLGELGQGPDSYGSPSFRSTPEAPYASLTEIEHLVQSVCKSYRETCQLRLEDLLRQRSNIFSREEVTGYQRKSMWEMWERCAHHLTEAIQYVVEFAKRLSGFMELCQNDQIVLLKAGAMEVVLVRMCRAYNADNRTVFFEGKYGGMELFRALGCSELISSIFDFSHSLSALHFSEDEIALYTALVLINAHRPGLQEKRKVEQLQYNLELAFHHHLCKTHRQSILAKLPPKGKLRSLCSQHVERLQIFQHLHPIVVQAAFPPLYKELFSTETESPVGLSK
Tumor necrosis factor (Homo sapiens), sequence (P01375 whole entry, looked up): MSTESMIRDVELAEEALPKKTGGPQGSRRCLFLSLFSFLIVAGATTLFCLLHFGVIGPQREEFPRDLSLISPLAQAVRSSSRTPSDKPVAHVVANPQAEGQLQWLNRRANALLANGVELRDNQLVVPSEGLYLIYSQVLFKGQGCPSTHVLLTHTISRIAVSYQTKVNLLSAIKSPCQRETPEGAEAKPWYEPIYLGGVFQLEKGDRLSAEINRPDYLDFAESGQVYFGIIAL
Estrogen receptor (Homo sapiens), sequence (P03372 whole entry, looked up): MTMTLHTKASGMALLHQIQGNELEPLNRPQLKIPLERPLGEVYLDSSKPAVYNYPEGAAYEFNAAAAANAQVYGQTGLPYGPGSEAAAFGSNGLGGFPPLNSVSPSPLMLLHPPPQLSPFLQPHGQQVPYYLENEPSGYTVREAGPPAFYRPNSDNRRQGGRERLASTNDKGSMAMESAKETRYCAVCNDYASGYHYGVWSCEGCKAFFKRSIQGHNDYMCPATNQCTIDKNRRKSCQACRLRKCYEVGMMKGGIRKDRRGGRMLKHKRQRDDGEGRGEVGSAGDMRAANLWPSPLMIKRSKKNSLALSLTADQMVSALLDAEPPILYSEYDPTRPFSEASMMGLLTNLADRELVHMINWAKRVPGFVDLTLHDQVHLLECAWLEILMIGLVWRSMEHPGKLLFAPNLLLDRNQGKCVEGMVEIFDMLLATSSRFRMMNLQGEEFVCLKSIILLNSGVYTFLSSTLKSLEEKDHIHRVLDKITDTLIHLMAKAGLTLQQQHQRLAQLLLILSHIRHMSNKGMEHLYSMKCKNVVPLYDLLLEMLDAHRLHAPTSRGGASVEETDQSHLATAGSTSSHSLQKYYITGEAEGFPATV
Peroxisome proliferator-activated receptor delta (Homo sapiens), sequence (Q03181 whole entry, looked up): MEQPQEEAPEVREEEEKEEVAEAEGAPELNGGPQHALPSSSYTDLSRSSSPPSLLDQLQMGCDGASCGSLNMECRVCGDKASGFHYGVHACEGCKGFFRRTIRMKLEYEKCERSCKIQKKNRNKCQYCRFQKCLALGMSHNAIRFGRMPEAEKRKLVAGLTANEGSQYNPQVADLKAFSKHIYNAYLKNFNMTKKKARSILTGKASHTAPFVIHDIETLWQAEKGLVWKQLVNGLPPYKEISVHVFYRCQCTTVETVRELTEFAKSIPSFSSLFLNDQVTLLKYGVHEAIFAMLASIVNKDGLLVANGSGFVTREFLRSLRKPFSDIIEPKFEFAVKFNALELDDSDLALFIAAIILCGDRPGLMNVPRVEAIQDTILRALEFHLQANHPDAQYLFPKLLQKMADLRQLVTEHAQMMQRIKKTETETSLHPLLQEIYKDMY

`O=[N+]([O-])c1ccc(Cl)cc1`: the Potency in [1] and in [2] was > 92 µM (inactive) throughout. Moreover, the Potency entry in [3], in [4], in [5], in [8], in assay [10] and in [12] was “inactive” in each case. For the same molecule, the activation in assay [6] is -1.26% (inactive) and -4.41% (inactive); in assay [9], -0.791% (inactive) and -0.89% (inactive). In addition, the outcome in assay [7] and in assay [11] was inactive.
For `ClC=CCl`, the Potency in assay [1] is > 92 µM (inactive); in [3], 0.0631 µM (active). Moreover, the Potency result in assay [13], in assay [4], in assay [5], in assay [14], in [8] and in [10] was “inactive” throughout. In assay [12], the Potency entry was “inactive”. Besides, the activation was -2.58% (inactive) in assay [6] and 0.173% (inactive) in [9]. Moreover, the max response in [15] was determined as 12.6%. Further, the outcome in assay [7] and in assay [11] was inactive.
For `C=CCCC#N`, the Potency in [1] and in assay [2] was > 92 µM (inactive) each time. The Potency result in assay [5], in assay [14], in assay [10] and in assay [12] was “inactive” in each case. Also, the activation in assay [16] is -0.315% (inactive); in assay [6], -1.36% (inactive); in assay [9], 0.189% (inactive). Further, the outcome in [17], in assay [7] and in assay [11] was inactive.
As to `CCSC(=O)N1CCCCCC1`, the Potency in assay [1] is > 92 µM (inactive); in assay [2], > 92 µM (inactive); in assay [8], 66.8 µM (active). In addition, the Potency result in assay [4], in [14], in [18], in assay [10] and in assay [12] was “inactive” each time. Further, in assay [15], the max response is -18%. In addition, the activation in [9] is 0.506% (inactive) and -0.843% (inactive). Also, the result in assay [11] was inactive.
As to `N#C/C(N)=C(/N)C#N`, the Potency in assay [1] and in assay [2] was > 92 µM (inactive) each time. In addition, the Potency result in [4], in assay [5], in [14], in assay [18], in [10] and in [12] was “inactive” throughout. Further, the results for the activation in assay [6] and in assay [9] were -0.556% (inactive) and -1.05% (inactive), respectively. Also, the outcome in assay [19], in assay [17], in assay [7] and in [11] was inactive.
As to `BrC(Br)Br`, the Potency in assay [1] and in assay [2] was > 92 µM (inactive) in each case. Also, the Potency entry in assay [4], in assay [5], in [10] and in assay [12] was “inactive” each time. In addition, the activation in assay [16] is -2.73% (inactive); in [6] it was -1.59% (inactive); in assay [9], 0.744% (inactive). Also, the result in assay [19], in assay [17], in assay [7] and in assay [11] was inactive.
Take `CC(C)OS(C)(=O)=O`: the Potency in assay [1] and in [2] was > 92 µM (inactive) in each case. Further, the Potency result in assay [13], in [5] and in [14] was “inactive” each time. Moreover, the activation in assay [16] was -3.78% (inactive). Besides, in [15], the max response is -20%. Moreover, the outcome in assay [20], in assay [7] and in assay [11] was inactive.
